# Among all 43,000 compounds or so, about 200 (0.47%) were called active. Another 12% or so got no clear call; they are omitted. This excerpt belongs to a sample that is enriched for actives. Values without a mark were called inactive. The call rests on the fitted dose curve; in most records, active means well fitted cell-killing curve with a large enough effect; inconclusive means small, poorly fitted or top-dose-only effect, or effect the other way; inactive means flat fitted curve, though single readings scatter.
# Assay: Cell viability qHTS assay in S16 Pmp22-F2sN cells; further: nearly all actives have a fitted effect of over 65% in size
# Details: S16 Pmp22-F2sN Schwann cells (luciferase reporters placed in the Pmp22 gene) viability, CellTiter-Glo, 24 h; series mostly up to 57.5 µM; activity change, negative = cytotoxicity: at the top concentration
# Source text: Assay Provider: Jim Inglese Ph.D. National Center for Advancing Translational Science, National Institutes of Health, Rockville, MD CMT is a heterogeneous group of neurological disorders that affect approximately 1 in 2,500 people. In particular, the most common form of CMT, CMT1A is genetically linked to the duplication of the PMP22 gene which leads to Schwann cell overexpression, thus manifesting itself as a typical case of dose-sensitive diseases. To identify small molecule compounds that can mediate the expression of PMP22 we developed a phenotypic assay screening strategy by utilizing genome editing techniques to construct Schwann cell lines containing novel reporter technology to monitor the transcriptional or translational regulation of PMP22. For high sensitivity we use a bioluminescent reporter system embedded in the 3' UTR of the PMP22 gene (S16(c9) Pmp22-F2sN) to identify compounds that inhibit gene expression. […] We can further discriminate the effect of all transcriptionally active molecules on PMP22 translation or stability with an assay that incorporates a short NLuc peptide (HiBiT) at the C-terminus of expressed PMP22 (S16(f8) PMP22-HiBiT) allowing alpha complementation and luminescence detection of membrane-associated PMP22 protein. These assays were screened against the NCATS Sytravon Library Collection. Miniaturization of these assays to 1536-well plate format for quantitative high throughput screening (qHTS) yielded rich data sets immediately from the qHTS assay (S16(c9) Pmp22-F2sN), when compared with data from a cell viability assay (Cell TiterGlo) to identify compounds that decreased the output signals through cellular toxicity to streamline the selection process of actives for subsequent characterization using the HiBiT assay (S16(f8) PMP22-HiBiT).
# Cell viability assay in S16 Pmp22-F2sN cells PROTOCOL TABLE (format as described by Inglese J, Shamu CE and Guy RK. 2007) SEQUENCE No. (e.g., 1, 2, 3, etc.); […] (e.g., Cells, Incubation, Reagent, etc.); VALUE and DESCRIPTION. 1. Cells. Add 500-1,000 cells in 4 uL in growth media (DMEM High Glucose, No Phenol Red media + 10% heat-inactivated FBS + 1% Pen/Strep supplemented media) per well into Greiner 1536-well white/solid bottom high base, TC-treated plates. 2. Compounds. Library compounds and controls added at 23nL per well, transferred by Pin Tool. 3. Incubation. Incubate plates at 37C, 5% CO2, 95% RH for 24 h. 4. Reagent. Add 3uL CellTiter-Glo per well of Greiner 1536-well plates. 5. Incubation. Incubate plates at room temperature for 15 min., protect from light. 6. Detector. FLuc luminescence measured using CCD-based camera (Viewlux). NOTES (numbers refer to Sequence numbers above; values are from representative experiments) 6. Luminescence Read: Clear filter; Exposure = 1 sec, Gain = High, Speed = Slow, Binning = 2X REFERENCES: 1. Inglese J, Shamu CE and Guy RK, Reporting data from high throughput screening of small molecule libraries, Nature Chemical Biology, 2007, 3(8): 438-441. doi.org/10.1038/nchembio0807-438 2. Yasgar A, Shinn P, Jadhav A, Auld DS, Michael S, Zheng W, Austin CP, Inglese J and Simeonov A, Compound Management for Quantitative High-Throughput Screening. J. Assoc. Lab. Auto., 2008, 13: 79-89. doi: 10.1016/j.jala.2007.12.004
# On the % scale 0 is the no-effect control and ±100 the full control effect; potency means the concentration at half of the fitted maximal effect.
SMILES,"activity change, negative = cytotoxicity",Potency
CCOc1ccccc1NC(=O)Cn1c(=O)n(Cc2ccccc2)c(=O)c2c(C)c(C(=O)N(C)C)sc21,5.8%,
Cc1cccc2c1-c1sc(C(=O)Nc3ccc(F)cc3F)cc1CO2,4.55%,
CCOc1ccccc1CNCc1c(C(=O)O)c(C)n(Cc2ccc(C)cc2)c1C,-0.973%,
COc1cc(C(=O)NCC(c2ccc(Cl)cc2)N2CCOCC2)cc(OC)c1OC (stereo not drawn),0.597%,
CCOc1ccc(NC(=O)Cn2cc(C(=O)c3ccc(C)cc3)c(=O)c3cc4c(cc32)OCCO4)cc1,-0.757%,
COC(=O)c1ccccc1NC(=O)Cn1c(=O)n(-c2cccc(C(F)(F)F)c2)c(=O)c2c(C)c(C)sc21,0.489%,
COc1ccc(-c2onc(C)c2C)cc1S(=O)(=O)NCc1cccs1,-12.4%,
Cc1cccc(C(=O)N2c3nc(-c4ccco4)nn3C3(CCCCC3)[C@@H]3CCCC[C@@H]32)c1,3.56%,
Cc1c(CNC2CCCCC2)c(C(=O)O)c(C)n1Cc1cccc(Cl)c1,22.4%,
COc1ccc(CC(=O)NCCc2sc3nc(-c4ccc(OC)cc4)nn3c2C)cc1,-14.4%,
COc1cccc(N2CCN(S(=O)(=O)c3ccc4c(c3)CCCN4C(C)=O)CC2)c1,-1.03%,
O=C(NCCS(=O)(=O)N1CCN(c2ccc(F)cc2)CC1)c1ccccc1Br,-9.89%,
CC1CCCCN1CC(=O)N1CCCc2c1c(=O)oc1ccc(OCc3ccccc3)cc21 (stereo not drawn),0.438%,
COc1ccc(-n2c(SC)nc3sc4c(c3c2=O)CCN(C(C)=O)C4)cc1,2.85%,
O=c1cc(CSc2ncn[nH]2)[nH]c2ccc(F)cc12,0.415%,
Cc1cccc(C)c1Nc1c(-c2ccccc2O)nc2ncccn12,-10.5%,
Cc1ccc2nc(CN3CCN(S(=O)(=O)c4ccc(C)c(C)c4)CC3)oc2c1,10.1%,
Cc1ccccc1NC(=O)Cn1c(=O)n(Cc2ccco2)c(=O)c2ccc(C(=O)NC3CCCC3)cc21,7.6%,
Cc1ccc2nc(COc3ccccc3NC(=O)Nc3ccc(F)c(Cl)c3)cc(=O)n2c1,-13.1%,
CCOc1ccc(N(Cc2ccccc2)C(=O)c2nc(S(C)(=O)=O)ncc2Cl)cc1,,3.55 µM (active)
COc1cc(C(=O)N2CCN(C(=O)COc3cccc(C)c3)CC2)cc(OC)c1OC,8.68%,
Cc1ccc2[nH]c3c(=O)n(CC(=O)NC(C)C)ncc3c2c1,17.3%,
O=C(NCC12CC3CC(CC(C3)C1)C2)c1cc2nc(-c3ccccc3)cc(C(F)(F)F)n2n1,14.3%,
COc1ccc(-c2nc(CN3CCC(C(=O)NCCN(CC(C)C)CC(C)C)CC3)c(C)o2)cc1OC,-2.77%,

SMILES,"activity change, negative = cytotoxicity",Potency
CC(=O)c1ccc(NC(=O)CCc2nc(-c3ccc(C)cc3)no2)cc1,-13.9%,
CC1=C(C(=O)Nc2ccccc2)C(c2ccc(C)cc2)n2nc(SCc3ccccc3C)nc2N1 (stereo not drawn),3.66%,
COc1ccc(OC)c(CNC(=O)CN2C(=O)CCn3nc(-c4cn(C)c5ccccc45)cc32)c1,2.98%,
COCCNC(=O)CSc1c(C)cnc2c1c(=O)n(C)c(=O)n2C,2.19%,
CCN1CCC(N(Cc2ccc(F)cc2)C(=O)Nc2cc(C)ccc2C)CC1,-12.8%,
O=C(CN1CCN(Cc2ccc(Cl)cc2)C1=O)NCc1ccc(F)cc1,1.11%,
COC(=O)c1ccc(-c2nc3cc(NC(C)=O)ccc3o2)cc1,5.12%,
COc1ccc(CCNc2nc3c(-c4cccc(F)c4)nnn3c3ccccc23)cc1OC,-1.72%,
CCOc1ccc(N(Cc2ccccc2)C(=O)c2nc(SCC)ncc2Cl)cc1,-13.1%,
Cc1ccsc1CN(C(=O)c1oc2ccc(Br)cc2c1C)C1CCS(=O)(=O)C1 (stereo not drawn),-28.5%,
Cc1cc(F)ccc1NS(=O)(=O)c1ccc(-n2cccn2)cc1,-14.3%,
COc1ccc(CCNC(=O)CCCn2c(=O)c3ccccc3n(Cc3ccc(C)cc3)c2=O)cc1OC,15.9%,
COC(=O)c1ccc(NC(=O)CSc2n[nH]c(-c3ccccc3)n2)cc1,13.3%,
COc1ccc(-c2nc(SCC(=O)N3CCCCC3C)n[nH]2)cc1 (stereo not drawn),0.441%,
CCOc1ccc(CNC(=O)c2cc(-c3ccc(Cl)s3)nc3ccccc23)cc1,8.53%,
COc1ccc(NC(=O)Cn2c(=O)cc(C)c3c(C)nn(-c4cccc(Cl)c4C)c32)cc1OC,-0.142%,
Cc1ccc(-c2nc(Cn3c(=O)cc(-c4ccccc4)c4c(C)nn(C)c43)c(C)o2)cc1,0.847%,
Cc1c(Cl)cccc1NC(=O)C(=O)NCCc1csc2nc(-c3ccccc3F)nn12,-22.5%,
CC(C)(C)OC(=O)N1CCC(c2c(C(=O)NCCc3ccsc3)cnn2-c2ccc(F)cc2F)CC1,-27.8%,
COc1cccc2cc(-c3nc(Cl)c4c5c(sc4n3)CC(C)CC5)c(=O)oc12 (stereo not drawn),6.33%,
COc1ccc2c(c1)c(=O)c(C(=O)c1ccccc1)cn2CC(=O)Nc1ccc2c(c1)OCCO2,-17.2%,
Cc1ccc(CN2CCc3nc(N4CCN(C)CC4)ncc3C2)cc1,1.27%,
COc1cn(CC(=O)Nc2cccc(C)c2C)c(CN2CCCCC2)cc1=O,-2.31%,
CCCCS(=O)(=O)c1oc(-c2cccs2)nc1S(=O)(=O)c1ccccc1,,2.51 µM (active)

SMILES,"activity change, negative = cytotoxicity",Potency
COc1ccc(CCNC(=O)c2cn(C)c3ccc(S(=O)(=O)N(C)C4CCCCC4)cc3c2=O)cc1OC,-12.3%,
COc1ccccc1CNC(=O)CS(=O)(=O)c1cccc2nsnc12,1.47%,
COc1ccc(C)cc1NC(=O)C(=O)NCCc1sc(-c2cccc(C)c2)nc1C,15.9%,
COc1ccc(Cl)cc1NC(=O)CCn1c(=O)c2cccn2c2ccccc21,8.71%,
O=C(Cn1ncn2nc(-c3cccs3)cc2c1=O)NCc1cccc(Br)c1,-7.84%,
Cc1nnc(SCc2cc(=O)c3cc(F)ccc3[nH]2)n1C,12.3%,
CC(C)(C)c1ccc(S(=O)(=O)N2CCN(C(=O)c3cc(-c4ccc(Br)cc4)n[nH]3)CC2)cc1,2.31%,
CC(C)Cn1c(-c2ccc(S(=O)(=O)N3CCOCC3)cc2)csc1=Nc1cc(Cl)ccc1Cl,1.99%,
CN(CC(=O)Nc1ccccc1F)S(=O)(=O)c1ccc2c(c1)c(=O)n(C)c(=O)n2C,15.6%,
CCCCN(CCCNC(=O)c1cc(Nc2ccccc2OC)nc2ccccc12)c1ccccc1,9.74%,
COc1c(Cl)cc(Cl)cc1C(=O)Nc1cccc2cccnc12,3.69%,
COc1ccc(NC(=O)CN2C(=O)COc3ccc(S(=O)(=O)N4CCOCC4)cc32)cc1,19.3%,
COC(=O)c1c(NC(=O)C(C)Oc2ccc(Cl)c(C)c2)sc(C)c1C (stereo not drawn),0.0514%,
CC(=O)N1CCCc2cc(S(=O)(=O)N3CCCC(C(=O)N4CCN(c5cccc(Cl)c5)CC4)C3)ccc21 (stereo not drawn),,25.1 µM (active)
O=C(CC1C(=O)N(c2ccccc2)C(=O)N1CCc1cccs1)Nc1ccc(F)cc1 (stereo not drawn),-17.5%,
Cc1ccc(-c2nc(S(=O)(=O)c3ccc(C)cc3)c(N3CCCCCC3)o2)cc1,-18.3%,
Cc1ccc(N(CC(=O)NCc2ccc(Cl)cc2)S(=O)(=O)N(C)C)cc1,13.9%,
CCOc1ccc(C2C(C(=O)Nc3ccc(Cl)cc3)=C(C)Nc3nc(C(F)(F)F)nn32)cc1 (stereo not drawn),-26.8%,
COc1ccc(S(=O)(=O)n2nc(C)c(S(=O)(=O)N3CCCCCC3)c2C)cc1,-8.85%,
COc1ccc(Cl)cc1NC(=O)c1sc2nc3c(cc2c1N)CN(C)CC3,19.1%,
CC(=O)Nc1cccc(NC(=O)CSc2nccn2Cc2ccc3c(c2)OCO3)c1,5.54%,
CCCNC(=O)CCC(=O)N1Cc2ccccc2Oc2ncccc21,0.274%,
COc1ccc(C2c3c(oc4ccccc4c3=O)C(=O)N2Cc2ccc3c(c2)OCO3)cc1 (stereo not drawn),-4.77%,
CC(=O)c1ccc(NC(=O)COc2ccccc2-c2nc(-c3ccccc3)no2)cc1,3.1%,

SMILES,"activity change, negative = cytotoxicity",Potency
COc1ccc(N2CCN(S(=O)(=O)c3ccc(-c4coc(C)n4)cc3)CC2)cc1,-6.43%,
O=C(CCc1nc(CN2CCN(S(=O)(=O)c3ccc(Br)cc3)CC2)no1)N1CCCCC1,-20.1%,
CCOC(=O)C1CCN(S(=O)(=O)c2ccc3c(c2)N(C)C(=O)CC(=O)N3C)CC1,9.53%,
Cc1c(-c2cccc(NC(=O)C(C)(C)C)c2)nc2ncccn12,9.29%,
Cc1ccccc1NC(=O)c1cc2c([nH]c1=O)CC(C)(C)CC2=O,10.8%,
COc1ccc(N2CCN(c3nc(-c4ccccc4F)nc4ccccc34)CC2)cc1,-1.56%,
COc1cc(CNC(=O)c2cc3n(n2)CCCN(Cc2cccc(F)c2)C3=O)cc(OC)c1OC,4.68%,
COc1cc(OC)c(NC(=O)c2cc(S(=O)(=O)N3CCCC3)cn2C)cc1Cl,1.12%,
CN(C(=O)CSc1nnc(NC(=O)Nc2ccccc2)s1)c1ccccc1,-10%,
COC(=O)c1ccc(NC(=O)c2cc(S(=O)(=O)N3CCC(C)CC3)cn2C)cc1,-14.5%,
Cc1c(NS(=O)(=O)c2ccc(Cl)cc2)c(=O)n(-c2ccccc2)n1C,3.6%,
Cc1ccccc1NC(=O)Cn1c(=O)n(CC2CCC(C(=O)NCCc3ccccc3)CC2)c(=O)c2ccccc21 (stereo not drawn),16.1%,
CCN(Cc1ccccc1)S(=O)(=O)c1ccc2c(c1)CCCN2C(C)=O,-7.49%,
COc1ccccc1CNC(=O)c1ccc(CS(=O)c2ccccc2Cl)o1 (stereo not drawn),-6.85%,
Cc1ccc2c(c1)N(C(=O)CCC(=O)NCc1ccccc1F)CC(C)O2 (stereo not drawn),16.2%,
Cc1cccc(N2CCN(C(=O)c3cnc(N4CCCC4)nc3C)CC2)c1C,-0.0488%,
CC(C)CC(NS(=O)(=O)c1ccc2c(c1)oc(=O)n2C)C(=O)NCc1ccccc1Cl (stereo not drawn),-2.2%,
O=C(CSc1oc(-c2ccc(F)cc2)nc1S(=O)(=O)c1ccc(Br)cc1)NC1CCCCC1,2.8%,
COc1ccc(CN2CCc3nc(Nc4ccccc4)ncc3C2)c(OC)c1OC,-0.963%,
Cc1ccc2c(=O)c(C(=O)c3cccc(Cl)c3)cn(CC(=O)NCc3ccccc3)c2n1,,10 µM (active)
COc1ccccc1C(=O)Nc1c(C(=O)Nc2ccc(C)cc2)oc2ccccc12,8.02%,

# From PubChem BioAssay AID1508642 (National Center for Advancing Translational Sciences (NCATS), 2021)
